# Results filed as inconclusive are left out. Calls of active or inactive are those of the source. Calls follow the shape of the dose curve; as a rule, active = well fitted inhibition curve with a large enough effect; inconclusive = small, poorly fitted or top-dose-only effect; inactive = no such curve, though single readings can be large or run the other way.
# Experiment: Confirmation assay for measurement of the activity of small molecule inhibitors on Zika virus induced Caspase-3 activity in human astrocytoma cells
# Conditions: SNB-19 ZIKV-induced caspase-3/7, luminescence, 6 h; series mostly up to 46.1 µM; activity change, negative = inhibition: at the top concentration
# Method in brief: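 SNB-19, 250 cells/well, cultured 16-20 h; cpd 1 h pre-incubation; ZIKV 2 FFU/cell, 6 h, 37 C/5% CO2; Caspase-Glo 3/7 30 min RT; luminescence; normalized vs uninfected/infected controls.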
SMILES,Potency,"activity change, negative = inhibition"
Cc1cc(O)c2c(c1)C(=O)c1cc(O)cc(O)c1C2=O,4.89 µM (active),–
O=C(Nc1ccc([N+](=O)[O-])cc1Cl)c1cc(Cl)ccc1O,1.95 µM (active),–
O=C(c1ccccc1)c1ccc2n1CCC2C(=O)O (configuration not stated),17.3 µM (active),–
CCCCCCCC/C=C/C(=O)O,–,-2.36% (inactive)
NC(=O)c1cccc2[nH]c(-c3ccc([C@H]4CCCN4)cc3F)nc12,17.3 µM (active),–
C[C@H](NC(=O)C(=O)Nc1ccccc1C(C)(C)C)C(=O)N[C@@H](CC(=O)O)C(=O)COc1c(F)c(F)cc(F)c1F,0.615 µM (active),–
O=C(O)CCC(=O)c1ccc(-c2ccccc2)cc1,24.5 µM (active),–
CC(C(=O)O)c1ccc(-c2ccccc2)c(F)c1 (configuration not stated),–,-11.9% (inactive)
Cc1ccc(O)c(-n2nc3ccccc3n2)c1,7.74 µM (active),–
O=C(O)[C@H](CC(=O)N1C[C@@H]2CCCC[C@H]2C1)Cc1ccccc1,–,-6.96% (inactive)
CC[C@@]1(O)C[C@H](O[C@H]2C[C@H](N(C)C)[C@H](O[C@H]3C[C@H](O)[C@H](O[C@H]4CCC(=O)[C@H](C)O4)[C@H](C)O3)[C@H](C)O2)c2c(cc3c(c2O)C(=O)c2c(O)cccc2C3=O)[C@@H]1C(=O)OC,–,-13.4% (inactive)
COc1ccc2nc(NC(=O)Nc3ccccc3)sc2c1,21.8 µM (active),–
CC(=C(CCOC(=O)C(C)C)SSC(CCOC(=O)C(C)C)=C(C)N(C=O)Cc1cnc(C)nc1N)N(C=O)Cc1cnc(C)nc1N,–,-17% (inactive)
Nc1ccc(-c2ccc3ccccc3n2)cc1,6.9 µM (active),–
CC(C(=O)O)c1ccc(C(=O)c2ccccc2)s1 (configuration not stated),8.69 µM (active),–
C[C@@H](O[C@H]1OCCN(Cc2n[nH]c(=O)[nH]2)[C@@H]1c1ccc(F)cc1)c1cc(C(F)(F)F)cc(C(F)(F)F)c1,–,116% (inactive)
CC(O)=C(C#N)C(=O)Nc1ccc(C(F)(F)F)cc1,0.869 µM (active),–
COc1cccc(-c2cc(=O)c3ccccc3o2)c1N,7.74 µM (active),–
O[C@@H](COc1cccc2ncccc12)CN1CCN(C2c3ccccc3[C@@H]3[C@H](c4ccccc42)C3(F)F)CC1 (some centres not stated),–,-9.17% (inactive)
CCC(C(=O)O)c1ccc(N2Cc3ccccc3C2=O)cc1 (configuration not stated),6.9 µM (active),–
O=C(O)Cc1ccc(-c2ccccc2)cc1,–,-25.3% (inactive)
O=C(OCc1ccccc1)c1ccc(O)cc1,19.5 µM (active),–
